Test results published in PubChem BioAssay AID1159580 (chemical genetic matrix, 2015).
The campaign covered roughly 5,500 compounds. About 2,000 (36%) were called active. Another 18% or so got no clear call; they are omitted. Cut-off read from the data, not from the text of the source: active = normalized growth mostly below about 0.91 (no sharp cut-off); inconclusive = no clear call, values can overlap the other calls; inactive = mostly above about 0.92. The list shows a part of the results.

Assay: chemical genetic growth profiling, strain panel (AID 1159580);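 note: tested at 20 µM; growth read once vehicle control cultures reached saturation at 30 °C; 1 = growth at the plate median or of vehicle wells; lower values mean less growth of the strain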
Settings: S. cerevisiae deletion strains, growth OD

Measured: normalized growth

C=C1CCC2C(CC2(C)C)C(=C)CC/C1=N\O (stereo not drawn)
inactive: locus YAL013W, strain DEP1, hits give low values 1 | locus YAL021C, strain ccr4, hits give low values 1.04 | locus YAL026C, strain drs2, hits give low values 1.01 | locus YAL030W, strain snc1, hits give low values 1 | locus YBL061C, strain skt5, hits give low values 0.999 | locus YBR009C, strain hhf1, hits give low values 0.99 | locus YBR021W, strain FUR4, hits give low values 0.89 | locus YBR023C, strain chs3, hits give low values 1.01 | locus YBR171W, strain sec66, hits give low values 0.993 | locus YBR229C, strain ROT2, hits give low values 1.02 | locus YBR231C, strain swc5, hits give low values 1.01 | locus YBR279W, strain paf1, hits give low values 1.01 | locus YCL011C, strain gbp2, hits give low values 0.997 | locus YCL016C, strain dcc1, hits give low values 0.994 | locus YCL029C, strain bik1, hits give low values 0.983 | locus YCL061C, strain MRC1, hits give low values 0.992 | locus YCL069W, strain vba3, hits give low values 1.01 | locus YCR088W, strain abp1, hits give low values 1 | locus YDL005C, strain med2, hits give low values 0.994 | locus YDL035C, strain GPR1, hits give low values 0.87 | locus YDL040C, strain nat1, hits give low values 0.998 | locus YDL074C, strain BRE1, hits give low values 0.82 | locus YDL101C, strain DUN1, hits give low values 0.986 | locus YDL134C, strain PPH21, hits give low values 1.01 | locus YDL185W, strain tfp1, hits give low values 0.978 | locus YDR001C, strain nth1, hits give low values 1 | locus YDR069C, strain doa4, hits give low values 0.995 | locus YDR101C, strain arx1, hits give low values 0.947 | locus YDR137W, strain rgp1, hits give low values 0.949 | locus YDR150W, strain NUM1, hits give low values 1.03 | locus YDR159W, strain sac3, hits give low values 0.977 | locus YDR195W, strain ref2 1.01 | locus YDR297W, strain sur2, hits give low values 1.01 | locus YDR334W, strain swr1, hits give low values 1 | locus YDR335W, strain msn5, hits give low values 1 | locus YDR388W, hits give low values 0.964 | locus YDR392W, strain spt3, hits give low values 0.839 | locus YDR502C, strain sam2, hits give low values 0.927 | locus YEL003W, strain gim4, hits give low values 1 | locus YEL037C, strain rad23, hits give low values 0.993 | locus YEL061C, strain CIN8 (second series), hits give low values 1.01 | locus YEL061C, strain CIN8, hits give low values 1.01 | locus YER015W, strain faa2, hits give low values 1.01 | locus YER016W, strain bim1, hits give low values 1 | locus YER110C, hits give low values 1.02 | locus YER111C, strain swi4, hits give low values 1 | locus YER155C, strain BEM2 (second series), hits give low values 1 | locus YER155C, strain BEM2, hits give low values 0.992 | locus YER167W, strain BCK2, hits give low values 0.915 | locus YFR010W, strain ubp6, hits give low values 1 | locus YGL167C, strain pmr1, hits give low values 0.996 | locus YGL173C, strain kem1, hits give low values 1 | locus YGL227W, strain vid30, hits give low values 1 | locus YGL240W, strain doc1, hits give low values 1 | locus YGL248W, strain PDE1, hits give low values 1.02 | locus YGL253W, strain hxk2, hits give low values 1 | locus YGR078C, strain PAC10, hits give low values 0.954 | locus YGR135W, strain pre9, hits give low values 0.924 | locus YGR252W, strain gcn5, hits give low values 0.799 | locus YHR013C, strain ard1, hits give low values 1.04 | locus YHR027C, strain rpn1, hits give low values 0.999 | locus YHR030C, strain SLT2, hits give low values 0.983 | locus YHR079C, strain IRE1 (second series), hits give low values 0.962 | locus YHR094C, strain hxt1, hits give low values 0.998 | locus YHR129C, strain ARP1, hits give low values 0.992 | locus YHR142W, strain chs7, hits give low values 1 | locus YHR200W, strain rpn10, hits give low values 0.971 | locus YIL066C, strain RNR3, hits give low values 0.908 | locus YIL073C, strain SPO22, hits give low values 1.08 | locus YIL125W, strain kgd1, hits give low values 0.993 | locus YIR030C, strain dcg1, hits give low values 0.993 | locus YJL092W, strain hpr5, hits give low values 0.996 | locus YJL095W, strain BCK1 (second series), hits give low values 1 | locus YJL095W, strain BCK1, hits give low values 0.843 | locus YJL115W, strain asf1, hits give low values 0.998 | locus YJL129C, strain trk1, hits give low values 0.994 | locus YJL134W, strain LCB3, hits give low values 1.01 | locus YJL154C, strain vps35, hits give low values 1 | locus YJL164C, strain tpk1, hits give low values 1 | locus YJL166W, strain qcr8, hits give low values 1.01 | locus YJL168C, strain set2, hits give low values 0.998 | locus YJL187C, strain SWE1 (second series), hits give low values 0.973
active: locus YDL192W, strain arf1, hits give low values 0.884 | locus YDR162C, strain NBP2, hits give low values 0.735 | locus YDR318W, strain mcm21, hits give low values 0.911 | locus YGL078C, strain dbp3, hits give low values 0.922 | locus YGL086W, strain mad1, hits give low values 0.923 | locus YGR229C, strain SMI1, hits give low values 0.738
